Screening data as filed in PubChem.
NS1 function inh – inhibitors of influenza NS1 protein function. Potency, µM (top dose mostly 46.1 µM), inactives show at the highest dose activity, positive = more growth. 270,000 tested, 0.4% active; calls by dose curve; note: potency is the fitted concentration of half-maximal effect; actives are rising curves; nearly all actives have a fitted effect of over 50% in size
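Read-out: OD600 growth recovery of NS1-expressing budding yeast. Cells grown overnight at 30C in -URA glucose medium, washed, resuspended and diluted 1:100 in 2% galactose assay medium, pH 6.0. Same strain lacking NS1 served as positive control.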
FBPA Giardia inh – Giardia lamblia aldolase inhibition; A8B2U2; purified Giardia FBPA; Potency, µM (doses to about 59.6 µM), for the others: at the highest dose activity, negative = inhibition, usual class: inhibitors; 290,000 tested, 0.71% active; AID 2451; note: potency is the fitted concentration of half-maximal effect; % is set by controls: 0 for no effect and ±100 for the full control effect; nearly all actives have a fitted effect of over 55% in size
Target sequence (A8B2U2 whole entry, looked up): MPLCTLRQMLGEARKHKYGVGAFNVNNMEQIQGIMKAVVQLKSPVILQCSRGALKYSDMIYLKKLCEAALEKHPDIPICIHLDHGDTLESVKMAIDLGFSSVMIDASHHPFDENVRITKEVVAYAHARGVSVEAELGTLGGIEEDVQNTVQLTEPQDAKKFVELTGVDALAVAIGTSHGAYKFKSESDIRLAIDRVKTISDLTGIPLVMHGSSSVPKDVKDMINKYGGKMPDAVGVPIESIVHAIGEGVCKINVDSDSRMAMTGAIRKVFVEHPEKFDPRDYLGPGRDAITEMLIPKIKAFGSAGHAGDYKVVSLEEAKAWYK
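40 nM FBPA preincubated 10 min at RT with compound (up to 57.5 uM final), then substrate plus GAPDH/TPI/NAD/arsenate coupling and diaphorase/resazurin added. Fluorescence read after 20 min at RT, 525/598 nm.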
LmPK inhibitor – inhibitors of Leishmania mexicana pyruvate kinase; purified LmPK, Kinase-Glo ATP luminescence, 1 h; Potency, µM (titrated, usually from 57.5 µM), for the others: at the highest dose activity change, negative = inhibition, usual class: inhibitors; Q27686; 290,000 tested, 0.37% active; AID 1721; note: potency is the fitted concentration of half-maximal effect; % is set by controls: 0 for no effect and ±100 for the full control effect
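ATP generated from ADP (0.1 mM) and PEP (0.5 mM) by 0.1 nM LmPK over 1 h at room temperature (pH 7.2 imidazole buffer) was detected by coupled luciferase luminescence. Values were normalized to uninhibited and no-enzyme wells.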
Shiga toxin inh – Shiga toxin inhibition; Vero cells, Shiga toxin protein synthesis inhibition reporter; inhibition, % at 38.7 µM; 290,000 tested, 9.2% active; in the data active = inhibition mostly above about 28%, no sharp cut-off; inactive = mostly below about 43%; note: 0% is about no effect
CHX counter – counter-screen hit for Shiga toxin inhibitors, cycloheximide | max response, % | cell reporter, cycloheximide protein synthesis inhibition counterscreen | 300,000 tested, 12% active; in the data active = max response mostly above about 13%, no sharp cut-off; inactive = mostly below about 14%; note: read at 38.3 µM for the half of the compounds with a filed dose; 0% is about no effect
Flu NS1 inh – influenza NS1 function inhibition validation; shares compounds with NS1 function inh; influenza NS1 function cell assay, 15-point titration; activity change, negative = inhibition, % at 32.9 µM; 1,400 tested, under 10 active; calls by dose curve; note: 0% is about no effect
An asterisk follows results filed as active; ? = inconclusive; / = not tested or not shown; + = active, no number. Only some compounds are listed: those with a hit (about 14% of all), similar ones and a draw of the others. Unless noted, calls come from the whole dose curve; as a rule, active = well fitted curve in the direction sought with a large enough effect; inconclusive = small, poorly fitted or top-dose-only effect, or another doubt; inactive = no such curve, though single readings can be large; an effect the other way counts as inactive or inconclusive.

SMILES	NS1 function inh	FBPA Giardia inh	LmPK inhibitor	Shiga toxin inh	CHX counter	Flu NS1 inh
Cc1ccc(N=Cc2ccc(N(C)C)cc2)cc1C	/	0.1%	-4.5%	23.3	10.3	/
Cc1c(C(=O)Nc2cccc(Cl)c2)oc2ccc(S(=O)(=O)N3CCC4(CC3)OCCO4)cc12	11.2µM*	-17.9%	1.1%	18.4	-0.3	-19.1
COc1ccccc1N1CCN(C(=O)C(=O)c2c[nH]c3ccccc23)CC1	-19.3%	/	2.8%	-7.6	9.8	/
CC[C@H](C)[C@H](NC(=O)[C@H](CC(=O)O)NC(=O)[C@H](CC(C)C)NC(=O)[C@H](NC(C)=O)C(c1ccccc1)c1ccccc1)C(=O)N[C@H](C(=O)N[C@@H](Cc1c[nH]c2ccccc12)C(=O)O)[C@@H](C)CC	/	0.7%	/	-17.8	-0.7	/
O=C(CCN1C(=O)C2CC=C(Cl)CC2C1=O)Nc1ccccc1O (centres undefined)	?	0.6%	0.0%	-15.2	-1.0	9.3
C/C(=N\OCC(=O)Nn1c(C)nc2ccccc2c1=O)c1ccccc1	2.3%	14.3%	-5.6%	-10.5	-4.9	/
Cc1ccc(NC(=S)/N=C(\N)Nc2nc(C)c3ccccc3n2)cc1C	11.2µM*	-0.8%	0.3%	20.0	21.6*	-24.3
Cc1ccc(S(=O)(=O)N2CC(=NO)C2)cc1	6.31µM*	-11.2%	-5.2%	-17.1	0.8	14.1
O=C(O)c1cc(N/N=C/c2ccc(N3CCOCC3)s2)ccc1Cl	11.2µM*	-24.6%	1.5%	64.4*	45.1*	23.1
CC(C)c1ccccc1-n1c(SCC(=O)N2CCc3ccccc3C2)nc2ccccc2c1=O	22.4µM*	16.3%	1.0%	-10.3	9.0	-7.2
c1ccc(-n2cnc3cc(NCc4ccncc4)ccc32)cc1	?	0.8%	2.6%	90.6*	27.5*	-11.1
O=C(Cc1ccc(Cl)cc1)NCC(=O)N1CCCCC1	0.9%	2.7%	-2.2%	-7.0	11.9	/
Cc1ccc(-c2ccc(S(=O)(=O)N3CCN(C)CC3)cc2)cc1	11.2µM*	6.8%	-2.8%	68.7	5.9	-33.7
Cc1ccc(NC(=S)NNC(=S)NC2CCCCC2)cc1	/	1.8%	-6.9%	35.2	-7.3	/
C/C=C\C=C/C(=O)Nc1cccc(C2=NOC3(C2)C[C@@H](C(N)=O)N(C(=O)c2ccccc2)C3)c1 (some centres undefined)	1µM*	-17.5%	2.4%	-5.0	-3.4	-11.5
COC(=O)c1cccc(C23CC4(C2)[C@H](CN(Cc2cccnc2)[C@@H]4c2ccccc2)C3c2ccc(C(F)(F)F)cc2)c1 (some centres undefined)	8.91µM*	-2.2%	2.9%	-2.0	2.4	2.1
COc1ccc(SCC(=O)Nc2ccccc2Cl)cc1	-15.7%	4.0%	-0.8%	13.5	6.6	/
Cc1cc(C)cc(NC2=CC(=O)CC(c3ccco3)C2)c1 (centres undefined)	-6.9%	2.9%	0.2%	42.7	-6.0	/
NCCC[C@@H](CC(=O)N[C@@H]1CCCC[C@H]1C(=O)N[C@H](CC(=O)N[C@@H](CCC(=O)O)CC(=O)O)Cc1ccccc1)NC(=O)C[C@H](Cc1c[nH]c2ccccc12)NC(=O)[C@@H]1CCCC[C@H]1N	/	-23.5%	/	/	/	/
CC/C(=N\NC(=O)c1ccc(CN(C)S(=O)(=O)c2ccc(C)cc2)cc1)c1ccc(OC(F)F)cc1	?	-2.0%	1.9%	-7.2	-2.4	13.7
C=C1C2(C(=O)Nc3ccc(SC(F)F)cc3)CCC(C2)C1(C)C (centres undefined)	-6.1%	2.5%	1.5%	-5.0	-3.8	/
Cc1cccc(NC2=Nc3ccccc3N3C2=Nc2c(c(C)nn2-c2ccccc2)C3c2ccc(O)c(O)c2)c1 (centres undefined)	3.55µM*	-12.3%	2.8%	-3.9	-2.5	3.5
COc1ccc(-n2cnnc2SCC(=O)c2ccc(S(=O)(=O)N3CCOCC3)cc2)cc1	1.78µM*	-9.5%	2.3%	-4.2	0.3	-0.2
Cc1ccnc(NC(=O)c2ccc3[nH]c(=O)c(=O)[nH]c3c2)c1	0.1%	-14.8%	-11.3%	-3.2	9.6	/
COCCNC(=O)CCc1ccc(S(=O)(=O)Nc2ccc(C)cc2)cc1	15.8µM*	7.3%	-0.6%	-23.5	-4.8	-20.7
COc1ccc(NS(=O)(=O)c2cccc(N/C(=N\S(=O)(=O)c3ccccc3)c3ccc(F)cc3)c2)cc1	11.2µM*	-1.7%	5.4%	-10.6	-6.7	27.3
COc1ccc(C(=O)Nc2ccc3c(c2)CCCN3C(=O)c2cccs2)c(OC)c1	-48.4%	/	-1.1%	-1.2	12.2	/
Cc1c(C(=O)N(CCC#N)c2ccccc2)sc2nc3n(c(=O)c12)CCCC3	-6.5%	3.6%	-3.1%	0.6	0.9	/
